Consider 16 molecules from PubChem BioAssay (NCI).

The panel holds about 83,000 compounds, 20% with a hit somewhere; the sample as a whole holds those more often.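 Method: cells in 96-well plates; compound added at one concentration; 48 h incubation; percent growth measured; values under 10 scored active.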 Unmarked numbers belong to inactive results. Calls of active or inactive are those of the source.

Among the test systems are T-47D breast; BT-549 breast; MDA-MB-435 melanoma; SW-620 colon; MCF7 breast; HCT-116 colon; HCC-2998 colon; KM12 colon.
What all share (assay): NCI-60 one-dose screen, 48 h (100 = growth as untreated, 0 = no growth, -100 = all killed)
Holding throughout (settings): 10 µM unless noted

With `CCN(CC)CCNCC(O)Cc1ccc(OC)cc1` (stereo not given), the growth in the test on T-47D breast was 91.5%; in the test on BT-549 breast it was 83.9%; in the test with MDA-MB-435 melanoma, 108%; in the test on SW-620 colon, 103%; in the test with MCF7 breast, 103%; in the test on HCT-116 colon, 82.4%. For the same molecule, the values for the growth with HCC-2998 colon and in the test on KM12 colon were 101% and 106%, respectively.

As for `O=[N+]([O-])c1ccccc1NC1c2ccccc2Oc2ccccc21`, the growth in the test on T-47D breast is 76.5%; with BT-549 breast, 54.8%; with MDA-MB-435 melanoma, -47.7% (active); with SW-620 colon, 19.8%; in the test with MCF7 breast, 57.1%; in the test with HCT-116 colon it was 30.3%. For the same molecule, the growth was 66% in the test with HCC-2998 colon and 26.3% in the test on KM12 colon.

For the molecule `COC(=O)c1oc2c(C(C)=O)c(OCCCN(C)C)ccc2c1C`, the growth in the test with T-47D breast is 103%; in the test with BT-549 breast, 215%; with MDA-MB-435 melanoma, 107%; in the test with SW-620 colon it was 106%; in the test with MCF7 breast, 148%; in the test on HCT-116 colon, 53.9%. Further, the growth in the test with HCC-2998 colon is 116%; with KM12 colon, 100%.

Turning to `Cn1c(I)c(C#C[Si](C)(C)C)c(=O)[nH]c1=O`, the growth is 21.9% in the test on T-47D breast; 40.7% with BT-549 breast; 58.7% in the test on MDA-MB-435 melanoma; -66.5% (active) with SW-620 colon; 82.1% with MCF7 breast; -43.1% (active) with HCT-116 colon. The figures for the growth in the test with HCC-2998 colon and with KM12 colon were -67.1% (active) and 103%, respectively.

Regarding `CC(=O)Nc1ccc(OC(=O)c2ccccc2O)cc1`, the growth is 100% in the test with T-47D breast; 113% with BT-549 breast; 98.6% in the test with MDA-MB-435 melanoma; 101% in the test with SW-620 colon; 99.5% in the test with MCF7 breast; 114% in the test with HCT-116 colon. Moreover, the growth in the test on KM12 colon was 99.1%.

Regarding `CC(C)(C)OC(=O)N1CCN(CCn2cc(C(F)(F)F)c3c(Cl)ncnc32)CC1`, the growth in the test with T-47D breast is 90.3%; in the test on BT-549 breast, 118%; in the test with MDA-MB-435 melanoma, 47.1%; in the test with SW-620 colon it was 12%; with MCF7 breast it was 87.4%; in the test on HCT-116 colon, 12.1%. Moreover, the results for the growth in the test on HCC-2998 colon and in the test on KM12 colon were 86.1% and 95.9%, respectively.

Regarding `CC(/C=C/C=C(\C)[C@H](O)[C@H](C)C(=O)O[C@H]1C[C@H](C)C=C2C=C[C@@]3(C)O[C@@H](O)CC(=O)[C@]3(C)[C@H]21)=C\C=C\C(=O)O`, the growth was -12.3% (active) in the test on T-47D breast; -21.5% (active) in the test with BT-549 breast; 8.57% (active) with MDA-MB-435 melanoma; 9.52% (active) in the test with SW-620 colon; 3.12% (active) with MCF7 breast; 2.2% (active) in the test with HCT-116 colon. For the same molecule, the growth in the test on HCC-2998 colon was 7.5% (active); with KM12 colon it was 0.481% (active).

With `COc1cc2c(cc1OC)-c1c(oc3c4c(ccc3c1=O)OC(C)(C)C=C4)CO2`, the growth with T-47D breast was 39.2%; in the test on BT-549 breast it was 52.6%; in the test with MDA-MB-435 melanoma, 61.2%; in the test with SW-620 colon, 89.8%; with MCF7 breast it was 48.8%; in the test on HCT-116 colon, 40.3%. The growth with HCC-2998 colon was 81.5%; in the test with KM12 colon it was 76.8%.

Take `Cc1cn([C@]2(CF)O[C@H](CO)C2C)c(=O)[nH]c1=O` (stereo not given in full): the growth in the test with T-47D breast was 119%; in the test on BT-549 breast it was 110%; in the test with MDA-MB-435 melanoma, 133%; in the test with SW-620 colon, 98.6%; with MCF7 breast, 120%; in the test with HCT-116 colon, 100%. In addition, the growth was 121% with HCC-2998 colon and 110% with KM12 colon.

In the case of `COc1cc([C@@H]2c3cc4c(cc3C(OC3O[C@@H]5COC(C)O[C@H]5[C@H](O)[C@H]3O)C3COC(=O)[C@@H]32)OCO4)cc(OC)c1O` (stereo not given in full), the growth in the test on T-47D breast was 23.9%; with BT-549 breast, 31.4%; in the test with MDA-MB-435 melanoma, 50%; with SW-620 colon it was 35.6%; with MCF7 breast it was 22.4%; with HCT-116 colon, 41.7%. In addition, the results for the growth in the test with HCC-2998 colon and in the test on KM12 colon were 38.7% and 42.1%, respectively.

`Cc1nssc1=S`: the growth was 105% in the test with T-47D breast; 110% in the test on BT-549 breast; 104% in the test with MDA-MB-435 melanoma; 103% in the test with SW-620 colon; 93.7% in the test on MCF7 breast; 96.9% with HCT-116 colon. Moreover, the growth with HCC-2998 colon and with KM12 colon was 108% in each case.

As to `O=C1CCC(c2c(O)cc(O)c3c(=O)c(O)c(-c4ccc(O)c(O)c4)oc23)N1` (stereo not given), the growth was 83.6% in the test on T-47D breast; 112% in the test on BT-549 breast; 110% with MDA-MB-435 melanoma; 108% in the test on SW-620 colon; 95.2% with MCF7 breast; 99.8% in the test on HCT-116 colon. In addition, the figures for the growth in the test with HCC-2998 colon and in the test on KM12 colon were 89.4% and 101%, respectively.

With `O=C(O)c1cn(C2CC2)c2cc(N3CCN(C(=O)CSc4nc(NS(=O)(=O)c5ccccc5)cc(=O)[nH]4)CC3)c(F)cc2c1=O`, the growth in the test on T-47D breast was 116%; in the test with BT-549 breast, 99%; in the test on MDA-MB-435 melanoma, 90.1%; in the test on SW-620 colon it was 99.9%; with HCC-2998 colon, 91.7%; in the test on KM12 colon, 91.6%.

As to `CC(=O)N1N=C2N(Cc3ccccc3)C(=O)c3c(sc4c3CCCC4)N2C1c1cn(-c2ccccc2)nc1-c1ccc(Cl)cc1` (stereo not given), the growth in the test on T-47D breast was 80.8%; with BT-549 breast, 99.5%; with MDA-MB-435 melanoma, 95.4%; with SW-620 colon, 103%; with MCF7 breast, 92.4%; with HCT-116 colon, 96.8%. The growth in the test on HCC-2998 colon is 112%; in the test with KM12 colon it was 98%.

As for `COc1ccc(-c2nnc(SCC(=O)Nc3ccc(C(=O)/C=C/c4ccc(OC)c(OC)c4)cc3)o2)cc1`, the growth in the test with T-47D breast was 75%; in the test on BT-549 breast, 113%; in the test with MDA-MB-435 melanoma it was 94.2%; in the test on SW-620 colon it was 92.7%; in the test with MCF7 breast, 51.6%; with HCT-116 colon it was 77.8%. The values for the growth with HCC-2998 colon and in the test with KM12 colon were 102% and 84.5%, respectively.

For `CCCCOc1nc2ccc(Cl)cc2cc1/C=C/C(=O)/C=C/c1ccc(Cl)cc1`, the growth is 53.8% in the test on T-47D breast; 36.3% in the test on BT-549 breast; 2.31% (active) in the test on MDA-MB-435 melanoma; 42.5% in the test with SW-620 colon; 23% with MCF7 breast; -29.1% (active) in the test on HCT-116 colon. For the same molecule, the growth in the test with HCC-2998 colon is 60.4%; in the test on KM12 colon it was 51.6%.
